Measured values taken from article PMC5540273 (PLoS ONE, 2017).

What was measured:
Details in all cases: concentration: 1 μM, replicates: in singlicate; n = 1
[1] = system: T1, PKAC-beta
T1 construct: gene PRKACB

[2] = system: PKMYT1
[3] = system: PKN1
[4] = system: PKN2
[5] = system: PLK1
[6] = system: PLK2
[7] = system: PLK3
[8] = system: PLK4
[9] = system: PRKCD
[10] = system: PRKCE
[11] = system: PRKCH
[12] = system: PRKCI
[13] = system: PRKCQ
[14] = system: PRKD1
[15] = system: PRKD2
[16] = system: PRKD3
[17] = system: PRKG1
[18] = system: PRKG2
[19] = system: T2, PRKR
T2 construct: gene EIF2AK2

[20] = system: PRKX
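Note: KINOMEscan kinase panel screen.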

Row | Compound | %Inh [1] [%] | %Inh [2] [%] | %Inh [3] [%] | %Inh [4] [%] | %Inh [5] [%] | %Inh [6] [%] | %Inh [7] [%] | %Inh [8] [%] | %Inh [9] [%] | %Inh [10] [%] | %Inh [11] [%] | %Inh [12] [%] | %Inh [13] [%] | %Inh [14] [%] | %Inh [15] [%] | %Inh [16] [%] | %Inh [17] [%] | %Inh [18] [%] | %Inh [19] [%] | %Inh [20] [%]
1 | COC(=O)C(NC(=O)NC1CCN(c2ccnc(Nc3ccc(F)cc3)n2)C1)c1ccccc1 (stereo not shown) [GSK1379712] | 0 | 0 | 18 | 0 | 13 | 3 | 4 | 1 | 0 | 18 | 0 | 24 | 3 | 0 | 14 | 4 | 0 | 0 | 0 | 12
2 | COC(=O)c1cccc(NC(=O)NC2CCN(c3ccnc(Nc4ccc(OC)cc4)n3)C2)c1 (stereo not shown) [GSK1379746] | 0 | 0 | 11 | 0 | 0 | 0 | 0 | 0 | 0 | 8 | 31 | 13 | 0 | 0 | 0 | 0 | 0 | 0 | 0 | 0
3 | CC[C@@H]1CO[C@H](C(=O)Nc2ccccc2)CN1c1cc(-c2ccc3c(N)n[nH]c3c2)nc(NC)n1 [GSK2376236] | 73 | 0 | 85 | 0 | 0 | 0 | 0 | 0 | 0 | 3 | 6 | 39 | 24 | 0 | 12 | 3 | 13 | 84 | 12 | 95
4 | Cc1c(Cn2c(C)c(C)n3c(=O)cc(N4CCOCC4)nc23)cccc1C(F)(F)F [GSK2328680] | 0 | 17 | 0 | 0 | 0 | 100 | 0 | 0 | 0 | 0 | 23 | 0 | 8 | 0 | 18 | 8 | 5 | 91.2 | 0 | 0
5 | Fc1ccc(-c2nn3cccc(F)c3c2-c2ccncc2)cc1 [GW475620] | 47 | 11 | 9 | 11 | 9 | 69 | 0 | 3 | 19 | 6 | 42 | 39 | 14 | 16 | 60 | 34 | 34 | 0 | 0 | 4
